Consider eight molecules from PubChem BioAssay (NCI).

Molecules are shown by their SMILES. The panel holds about 83,000 compounds, 20% with a hit somewhere; the sample as a whole holds those more often.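 Values shown are percent growth following 48 h exposure of cells in 96-well plates to a single concentration of compound; below 10 was considered active.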 Values without a mark were called inactive. Calls of active or inactive are those of the source.

Some test systems named below: NCI-H23 lung; NCI-H226 lung; NCI-H322M lung; NCI-H460 lung; HOP-92 NSCLC; NCI-H522 lung; A549/ATCC NSCLC; 786-0 renal; COLO 205 colon; DU-145 prostate; K-562 leukemia; MALME-3M melanoma; MDA-MB-231 breast; RXF 393 renal; SF-268 CNS; SF-295 CNS; SF-539 CNS; UACC-257 melanoma; M14 melanoma; HOP-62 NSCLC.
What all share (test): NCI-60 one-dose screen, 48 h (100 = growth as untreated, 0 = no growth, -100 = all killed)
Conditions in all cases: 10 µM unless noted

`CCOC(=O)C/C(=C\c1ccccc1)C(C)=O`: the growth is 104% in the assay with NCI-H23 lung; 98.7% in the assay on NCI-H226 lung; 114% with NCI-H322M lung; 112% in the assay on NCI-H460 lung; 92.2% with HOP-92 NSCLC; 76.7% in the assay on NCI-H522 lung. In addition, the growth was 67.4% with A549/ATCC NSCLC; 101% in the assay on 786-0 renal; 102% in the assay with COLO 205 colon; 109% in the assay with DU-145 prostate; 87.6% in the assay with K-562 leukemia; 105% with MALME-3M melanoma. Moreover, the growth was -43.5% (active) with MDA-MB-231 breast; 115% in the assay with RXF 393 renal; 102% in the assay on SF-268 CNS; 98.5% with SF-295 CNS; 105% with SF-539 CNS; 82.8% in the assay with UACC-257 melanoma. In addition, the growth in the assay with M14 melanoma is 91.9%.
Consider `COCCNC1=C(Cl)C(=O)c2ccccc2C1=O`, for which the growth is 64.8% with NCI-H23 lung; 95.9% with NCI-H226 lung; 113% in the assay on NCI-H322M lung; 95.4% in the assay on NCI-H460 lung; 137% in the assay with HOP-92 NSCLC; 96.1% in the assay with NCI-H522 lung. The growth in the assay on A549/ATCC NSCLC was 88.8%; with 786-0 renal, 114%; in the assay on COLO 205 colon it was 110%; in the assay with DU-145 prostate, 53.9%; in the assay with K-562 leukemia, 99.8%; with MDA-MB-231 breast, 99.6%. Moreover, the growth is 105% with RXF 393 renal; 95.6% in the assay on SF-268 CNS; 75.1% in the assay on SF-295 CNS; 136% in the assay with SF-539 CNS; 100% in the assay with UACC-257 melanoma; 96.9% in the assay on M14 melanoma.
With `O=S(=O)(NCCNc1cc(-c2cn(-c3ccccc3)nc2-c2cccc(O)c2)ccn1)c1ccc(Br)cc1`, the growth was 39.4% with NCI-H23 lung; 45% with NCI-H226 lung; 50.8% with NCI-H322M lung; 26% with NCI-H460 lung; 33.3% with HOP-92 NSCLC; 31.9% in the assay on NCI-H522 lung. In addition, the growth was 27.2% with A549/ATCC NSCLC; 2.12% (active) with 786-0 renal; -64% (active) in the assay with COLO 205 colon; 52.2% in the assay on DU-145 prostate; 3.66% (active) with K-562 leukemia; 43.2% with MALME-3M melanoma. For the same molecule, the growth was 4.31% (active) in the assay on MDA-MB-231 breast; 40.1% with RXF 393 renal; 36.1% in the assay on SF-268 CNS; 7.27% (active) in the assay on SF-295 CNS; 46.2% in the assay with SF-539 CNS; 20.3% in the assay with M14 melanoma.
`N#CCCCCCn1c2ccccc2c2c3[nH]c(=O)[nH]c(=O)c3c3c4ccccc4n(CCCCCC#N)c3c21`: the growth in the assay with NCI-H23 lung is 55.6%; in the assay on NCI-H226 lung it was 65.8%; in the assay on NCI-H322M lung it was 42.5%; with HOP-62 NSCLC, 15.8%; in the assay on NCI-H460 lung it was 34.9%; in the assay on HOP-92 NSCLC it was 19.2%. Besides, the growth was 44.9% in the assay on NCI-H522 lung; 73.7% with A549/ATCC NSCLC; 0.172% (active) in the assay on 786-0 renal; 71.6% with COLO 205 colon; 54.7% in the assay with DU-145 prostate; 33.7% in the assay with MALME-3M melanoma. Also, the growth is -7.94% (active) in the assay with MDA-MB-231 breast; 41.4% with RXF 393 renal; 19.6% in the assay with SF-268 CNS; 43.7% with SF-295 CNS; -0.187% (active) in the assay on SF-539 CNS; 66.8% in the assay with M14 melanoma.
As for `NNC(=O)c1nc2ccccc2[nH]1`, the growth in the assay on NCI-H23 lung is 93.3%; in the assay with NCI-H226 lung it was 116%; with NCI-H322M lung, 107%; in the assay with NCI-H460 lung it was 108%; in the assay on HOP-92 NSCLC, 98.5%; in the assay with NCI-H522 lung, 96.8%. Also, the growth is 61.3% in the assay on A549/ATCC NSCLC; 102% in the assay with 786-0 renal; 103% in the assay with COLO 205 colon; 112% in the assay on DU-145 prostate; 87.2% in the assay on K-562 leukemia; 107% in the assay with MALME-3M melanoma. Further, the growth in the assay on MDA-MB-231 breast was 103%; with RXF 393 renal it was 124%; in the assay with SF-268 CNS it was 102%; in the assay with SF-295 CNS it was 104%; in the assay on SF-539 CNS, 103%; with UACC-257 melanoma, 65.9%. Moreover, the growth in the assay with M14 melanoma was 92.4%.
In the case of `c1ccc(-c2nc(Nc3ccc(-c4nc5ccccc5[nH]4)cc3)nc(N3CCOCC3)n2)cc1`, the growth in the assay with NCI-H23 lung is -59.1% (active); in the assay with NCI-H226 lung, -19.3% (active); in the assay with NCI-H322M lung, -0.466% (active); with NCI-H460 lung, -67.3% (active); in the assay on HOP-92 NSCLC it was -66.3% (active); in the assay on NCI-H522 lung it was -68.2% (active). The growth was -68.4% (active) in the assay with A549/ATCC NSCLC; -88.9% (active) with 786-0 renal; -68.8% (active) in the assay on COLO 205 colon; -27.8% (active) with DU-145 prostate; -30.1% (active) in the assay with K-562 leukemia; -77.3% (active) in the assay on MALME-3M melanoma. The growth in the assay on MDA-MB-231 breast is -63.3% (active); in the assay on RXF 393 renal it was -75.1% (active); with SF-268 CNS, -43.4% (active); with SF-295 CNS it was -76.4% (active); in the assay with SF-539 CNS, -76.8% (active).
`O=C(CCCCCn1c2ccccc2c2c3c(c4c5ccccc5[nH]c4c21)C(=O)N(O)C3=O)N1CCOCC1`: the growth in the assay with NCI-H23 lung is 52%; in the assay on NCI-H226 lung it was 19.1%; in the assay on NCI-H322M lung, 74.4%; in the assay with NCI-H460 lung, 35.8%; with HOP-92 NSCLC, 89.8%; in the assay on NCI-H522 lung, 9.19% (active). In addition, the growth is 91.4% with A549/ATCC NSCLC; 80.3% in the assay on 786-0 renal; 62% in the assay on COLO 205 colon; 69.6% in the assay with DU-145 prostate; 33.6% with K-562 leukemia; 113% with MALME-3M melanoma. In addition, the growth in the assay with MDA-MB-231 breast was 48.2%; in the assay with RXF 393 renal it was 56%; with SF-268 CNS, 47.4%; with SF-295 CNS, 28.5%; in the assay with SF-539 CNS, 35.6%; with M14 melanoma, 38.6%.
`COC(=O)[C@]12CC[C@@H](C(=O)/C=C/c3cccnc3)[C@@H]1[C@H]1CC[C@@H]3[C@@]4(C)C/C(=C/c5cccnc5)C(=O)C(C)(C)[C@@H]4CC[C@@]3(C)[C@]1(C)CC2`: the growth was -48.3% (active) in the assay with NCI-H23 lung; -44.4% (active) in the assay on NCI-H226 lung; -80.7% (active) with NCI-H322M lung; -78.4% (active) in the assay with NCI-H460 lung; -79.9% (active) in the assay with HOP-92 NSCLC; -59.7% (active) with NCI-H522 lung. Besides, the growth was -9.34% (active) in the assay on A549/ATCC NSCLC; -92.3% (active) with 786-0 renal; -45.1% (active) in the assay with COLO 205 colon; -67.8% (active) in the assay with DU-145 prostate; -21.6% (active) in the assay on K-562 leukemia; -95.2% (active) in the assay with MALME-3M melanoma. Also, the growth in the assay with MDA-MB-231 breast was -81.3% (active); with RXF 393 renal, -93.6% (active); in the assay with SF-268 CNS it was -80.8% (active); with SF-295 CNS, -98.5% (active); with SF-539 CNS, -96.5% (active); in the assay on UACC-257 melanoma it was -58.9% (active). Further, the growth in the assay on M14 melanoma was -80.3% (active).
